Source: PubChem BioAssay AID540364 (The Scripps Research Institute Molecular Screening Center, 2011)
About 2,000 (0.56%) of roughly 360,000 compounds were called active. The entries come from a sample that favours actives as a whole. Unmarked numbers belong to inactive results.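 The calls were made as follows: active = activation above the average of all compounds screened plus 3 SD, cutoff fixed separately per campaign (cut at about 7.5% in these data); inactive = the rest.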

test: FXN promoter activators, primary screen, cell-based, luciferase luminescence, HEK293 lucGAA850 (AID 540364); details: HEK293 lucGAA850 FXN promoter luciferase reporter, 24 h; at 6 µM; active compounds read high; percent of 10 µM SAHA response;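 also: 0% = DMSO wells and 100% = 10 µM SAHA wells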

| Structure (SMILES) | activation |
| --- | --- |
| COc1ccc(-c2cc(C(F)(F)F)nc(S(C)(=O)=O)n2)cc1OC | 16.9% (active) |
| Cn1c(=O)n(C)c(=O)n(CC(=O)N2CCCCC2)c1=O | -1.79% |
| Cc1ccc2cc(/C=N/Nc3ccc(C(=O)O)cc3)c(Cl)nc2c1 | 8.93% (active) |
| CC/C(=C(/c1ccccc1)c1ccc(OCC[N+](C)(C)C)cc1)c1ccccc1 | -0.77% |
| COc1ccc(C(C)(O)c2nc(-c3ccc(C)c(C)c3)cs2)cc1 (centres undefined) | 0.79% |
| CC(C)[C@H](NC(=O)c1ccc(F)cc1)C(=O)OCC(=O)NC(=O)c1cccn1C | 0.53% |
| CC1CCC2(CC1)NC(=O)N(Cc1nnc(-c3cccs3)o1)C2=O (centres undefined) | 1.39% |
| CN1C(=O)/C(=N/OC(=O)c2ccccc2Br)c2ccccc21 | 2.92% |
| COc1cc2c(cc1CNC[C@H]1O[C@@H](n3cnc(C(N)=O)n3)[C@H](O)[C@@H]1O)OCO2 | -0.43% |
| COc1ccc(-c2cc(C(=O)N(C)Cc3ccc(OC)c(OC)c3OC)c3ccccc3n2)cc1OC | -6.82% |
| CCCN(CCC)CCNC(=O)c1cc2c(C)nc3ccccc3c2o1 | -0.61% |
| O=C(N/N=C/c1ccco1)c1ccc(NC(=O)C2CC2)cc1 | 1.23% |
| CC1(Cc2cccc(C#N)c2)C(=O)Nc2ccc(-c3cccc(C(F)(F)F)c3)cc21 (centres undefined) | 11.2% (active) |
| CCC(C)c1ccc(NC(=S)N2CCCC2)cc1 (centres undefined) | 2.31% |
| CCOc1ccc(CCNC(=O)C2CCN(c3ccc(N4CCOCC4)nn3)CC2)cc1OCC | 2.52% |
| Cc1nn(-c2ccccc2)c(C)c1/C=N/NC(=O)CSc1nc2ccccc2c(=O)n1-c1ccccc1 | 0.81% |
| O=C(COc1ccc2ccc(=O)oc2c1)NCC(O)c1ccccc1 (centres undefined) | 1.75% |
| CCOC(=O)[C@@H]1[C@H]2COc3ccc(Br)cc3[C@H]2N2C(=O)N(c3ccc(C)cc3)C(=O)[C@@]12C | 0.65% |
| CC12C(=O)N(c3ccccc3)C(=O)C1C(c1ccccc1)N1CCCN12 (centres undefined) | -0.94% |
| c1ccc(-c2cc(-c3ccccc3)[nH]n2)cc1 | 10.4% (active) |
| COc1ccc(Nc2oc(-c3ccccc3Cl)nc2C#N)cc1 | -4.29% |
| COc1ccc(NC(=O)CSc2nc(SC)ns2)c(OC)c1 | 7.6% (active) |
| Cc1cc(=O)oc(C)c1C(=O)NCc1ccc(F)cc1 | 14% (active) |
| Cc1[nH]c2ccccc2c1C(=O)C(C)Sc1nnc(C2CC2)o1 (centres undefined) | -0.9% |

| Structure (SMILES) | activation |
| --- | --- |
| Cc1onc(-c2c(F)cccc2Cl)c1C(=O)OCC(=O)N1C(C)CCCC1C (centres undefined) | 0.34% |
| Nc1nc(NCCCN2CCOCC2)nc(Nc2ccccc2)c1[N+](=O)[O-] | 0.67% |
| Cc1ccc(C(NC(=O)C2CCN(CCOc3ccc(Cl)cc3Cl)CC2)c2ccccn2)cc1 (centres undefined) | 1.16% |
| Cc1ccc(Nc2nc(-c3ccc(O)cc3O)cs2)nc1 | 2.15% |
| O=C(NCc1ccco1)c1ccc(Cn2c(=O)c3sccc3n(Cc3ccc(F)cc3)c2=O)cc1 | 15.4% (active) |
| CC1(C(=O)NCc2cccc3ccccc23)CCN1Cc1ccc(-c2ccccc2)o1 (centres undefined) | 10% (active) |
| O=C(O)c1ccccc1-c1cccc2nncn12 | 0.6% |
| CCOc1ccc2[nH]c(=O)c(CN(Cc3nnnn3CCc3ccccc3)CC3CCCO3)cc2c1 (centres undefined) | 1.4% |
| COc1ccc(NC(=O)CC2C(=O)OCC3CCCCN32)cc1Cl (centres undefined) | 3.58% |
| CC1CCc2sc3nc(N4CCN(CCO)CC4)n4ncnc4c3c2C1 (centres undefined) | 7.88% (active) |
| O=[N+]([O-])/C=C/c1ccc2c(ccn2Cc2ccccc2)c1 | 15.3% (active) |
| COC(=O)CCSc1cc([N+](=O)[O-])cc2c1c(C1OCCS1)nn2-c1ccccc1 (centres undefined) | 4.76% |
| COc1ccc(-c2cc(C(=O)NCCCN3CCCC3=O)c3ccccc3n2)cc1OC | 0.37% |
| COc1ccc(-c2csc(Nc3cccc(C)n3)n2)cc1OC | 0.8% |
| CC1CC2=C(CC1/C=N/NC(N)=S)C(C)(C)CCC2 (centres undefined) | -2.98% |
| Cc1cccc(C(=O)NC2CCN(CC(=O)Nc3cccc(Cl)c3)CC2)c1 | -1.24% |
| COc1ccc(C(O)c2nc(-c3ccc(OC)nc3)cs2)cc1 (centres undefined) | 0.21% |
| Fc1ccc2nc(N3CCCCC3)sc2c1 | 8.32% (active) |
| CC(C)(C)C(=O)c1cnc(Nc2ccccc2)s1 | 8.7% (active) |
| COc1ccccc1-c1nnc(SCC(=O)N2CC(C)CC(C)C2)o1 (centres undefined) | 3.31% |
| COc1ccccc1-c1nc(C(F)(F)F)c(OC)o1 | 0.69% |
| O=C1N=C(N2CCc3ccccc3C2)S/C1=C\c1ccc(O)cc1 | -0.01% |
| N#CCSc1nc2ccccc2c(=O)n1-c1ccccc1 | 9.45% (active) |
| CCN(CC)CCNC(=O)c1sc2ncn(CC(=O)Nc3ccc(C)c(Cl)c3)c(=O)c2c1C | 0.29% |

| Structure (SMILES) | activation |
| --- | --- |
| CCC(C)(C(=O)NC1CCCC1)N(C(=O)CNC(C)=O)c1ccc(C)cc1 (centres undefined) | -0.84% |
| N#C/C(=C(\O)CCl)c1nnc2n1CCCCC2 | -0.95% |
| CCOc1cccc2cc(C(=O)OCC(=O)Nc3c(C)cccc3CC)c(=O)oc12 | 1.17% |
| CCOc1cc(S(=O)(=O)NCc2ccc3c(c2)OCO3)ccc1F | 1.09% |
| O=C(/C=C/c1cc2c(cc1Br)OCO2)NCc1ccc(Cl)cc1 | 1.84% |
| CCC1(CC)Cc2ccccc2-c2nc(CCl)[nH]c(=O)c21 | 8.24% (active) |
| CCCn1nnc2sc3c(c2c1=O)CCC(C)C3 (centres undefined) | 4.15% |
| COC(=O)C1CCN(CC(N)=O)CC1 | -1.4% |
| CO[C@H]1[C@@H]2C=CO[C@@H](O[C@H]3O[C@@H](CO)[C@H](O)[C@@H](O)[C@@H]3O)[C@@H]2[C@@]2(CO)O[C@@H]12 | -1.13% |
| Cn1c(=O)n(C)c2cc(S(=O)(=O)N3CCCc4ccccc43)ccc21 | 7.64% (active) |
| NC(c1csc(NC(=O)Nc2cccc(C(F)(F)F)c2)n1)C1CCCCC1 (centres undefined) | 0.57% |
| OC(c1ccc(Cl)c(F)c1)c1ncc(-c2ccccc2Cl)[nH]1 (centres undefined) | 0.22% |
| CCN1C(=NCCc2cccnc2)N[C@@H](c2ccccc2)[C@H](C(=O)OC)[C@H]1C | 1.66% |
| Cc1cc(C)c2c(-n3cccc3)c(C(=O)NNS(=O)(=O)c3ccc(F)cc3)sc2n1 | -0.88% |
| OC(c1ccccc1)c1nc(/C=C/c2ccc(C(F)(F)F)cc2)cs1 (centres undefined) | 1% |
| CCn1c(CC(=O)Nc2ccccc2C)nnc1SCC(=O)NC1=NCCS1 | -0.89% |
| CC(Oc1ccccc1)C(=O)NN1Cc2ccccc2C1=N (centres undefined) | 2.03% |
| COc1ccccc1C1=CC(=O)CCC1 | -2.28% |
| CC(=O)c1ccc(N2CCN(C(=O)C3CCN(S(=O)(=O)c4ccc5c(c4)CC(C)N5C(=O)C4CC4)CC3)CC2)cc1 (centres undefined) | 1.92% |
| O=C1[C@H]2[C@@H](c3ccc(Cl)cc3)N3C(=O)N(c4cccc(F)c4)C(=O)[C@@]3(Cc3ccccc3)[C@H]2C(=O)N1C1CCCCC1 | 8.92% (active) |
| CCCCCOc1ccc(CSC2=NCCN2)cc1[N+](=O)[O-] | 8.36% (active) |
| COc1ccc(/C=C2\CCCC3C2=NN(C(=O)c2scnc2C)C3c2ccc(OC)cc2)cc1 (centres undefined) | 1.94% |
| CCOC(=O)C(=Cc1ccccc1)C(=O)c1ccccc1 | -4.25% |
| COc1ccc(Br)cc1S(=O)(=O)N1CCN=C1C | 2.93% |

| Structure (SMILES) | activation |
| --- | --- |
| Nc1cccc(-c2cc(-c3ccccc3)nc(-c3cccc(N)c3)n2)c1 | 1.48% |
| CC(C)CN(C(=O)CSc1nncn1C)C1CCS(=O)(=O)C1 (centres undefined) | 0.57% |
| CCOC(=O)C1Cn2c(nc3c(c2=O)C(C)(CC)Cc2ccccc2-3)S1 (centres undefined) | 1.17% |
| N#CCSc1nc2c(c(=O)n1Cc1ccccc1)C1(CCCC1)Cc1ccccc1-2 | -0.71% |
| Cc1ccc(-n2nc(N)c3c(=O)oc(N(C)C)nc32)cc1 | -0.82% |
| CC1(C)CC(=O)CC2(C1)NCC(c1ccccc1Cl)c1c2[nH]c2ccccc12 (centres undefined) | -7.14% |
| COc1ccccc1CCNC(=O)c1cnccn1 | 2.62% |
| Cc1ccc(-c2c3c(=O)n(C)c(=O)n(C)c3cn2-c2ccccc2O)cc1 | -0.62% |
| O=C(Nc1ccccc1N1CCCC1)c1ccc2ccccc2c1 | 1.86% |
| Cc1cc(C(=O)O)c(S(C)(=O)=O)s1 | -0.08% |
| COCc1cc(C)nc(Nc2cc(C)ccc2C)c1C#N | -0.89% |
| Cc1ccc(Sc2ccc(NC(=O)c3ccc(F)cc3)cc2C#N)cc1 | -1.85% |
| O=C(NCCc1ccc(F)cc1)c1ccc2nccnc2c1 | 3.24% |
| O=C(N/N=C/c1ccco1)c1csc2c1CCCC2 | 1.3% |
| Cc1cnc(C(=O)OCc2c(C)cc(C(C)(C)C)cc2C)cn1 | 1.56% |
| CC1(c2ccc(Cl)cc2Cl)NC(=O)N(CC(=O)Nc2cccnc2Cl)C1=O (centres undefined) | 0.61% |
| CCOCCCNC(=O)C(NC(=O)CNC(=O)c1ccccc1)c1ccc(C)cc1 (centres undefined) | 1.83% |
| Cc1ccc(C2NC(=S)NC3=C2N2CCC3CC2)cc1 (centres undefined) | 1.46% |
| O=C(NC1CCCC1)C(c1ccco1)N(C(=O)c1csnn1)c1ccccc1 (centres undefined) | 0.36% |
| Cc1c(C(C)(C)O)[nH]c2ccc(C#N)cc12 | 2.02% |
| C/C(Cc1ccccc1)=N\NC(=O)CNC(=O)c1ccc2c(c1)OCCO2 | -1.21% |
| O=C(c1cc(-c2ccc(Cl)cc2)on1)N1CCN(c2ccccc2)CC1 | 3.73% |
